From PubChem BioAssay AID489025 (Southern Research Specialized Biocontainment Screening …, 2010)
The campaign covered roughly 2,300 compounds. About 790 (34%) were called active. How the calls were made is not given here. The list shows a part of the results. Measured potencies and affinities stand elsewhere.

assay: THP-1 cell cytotoxicity, dose response, cytotoxicity control for non-replicating M. tuberculosis project (AID 489025); details: THP-1 cell viability; series mostly up to 40 µM

Row | Compound | outcome
1 | CCOc1ccc(OCCSc2ccc(S(=O)(=O)N3CCN(C)CC3)cn2)cc1 | inactive
2 | CC(C)c1ccc(OCC(=O)NCc2ccccc2)cc1 | inactive
3 | Cc1cc2cc(CNC(=O)COc3ccccc3)ccc2n1C | inactive
4 | Cc1cc(C(=O)N/N=C/C=C/c2ccccc2)c(C)o1 | inactive
5 | Cc1cccc(NC(=O)c2cc3ccccc3o2)c1 | inactive
6 | Cc1nonc1C(=O)N/N=C/c1ccc([N+](=O)[O-])o1 | inactive
7 | COc1ccc(NC(=O)c2cc3ccccc3o2)cc1 | inactive
8 | NC(=O)COC(=O)c1sc2ccccc2c1Cl | inactive
9 | O=C(Nc1ccc(Cl)c(Cl)c1)O/N=C/c1ccncc1 | inactive
10 | O=C(NC1CC2CCC1C2)C1COc2ccccc2O1 (configuration not stated) | inactive
11 | O=C(NCc1ccccc1)c1cc2ccccc2oc1=O | inactive
12 | O=C(NCCc1cccc(Cl)c1)c1cc2ccccc2oc1=O | inactive
13 | O=C(O)c1ccc(-n2nc(C(F)(F)F)c3c2CCCC3)cc1 | inactive
14 | O=C(COc1ccc2ccccc2c1)Nc1ccncc1 | inactive
15 | S=c1[nH]cnc2sc(-c3ccccc3)cc12 | inactive
16 | Clc1ccccc1OCc1nnc(-c2ccccc2)o1 | inactive
17 | CCn1c(-c2ccco2)nc2ccccc21 | inactive
18 | CCOC(=O)c1csc(COc2ccccc2Cl)n1 | inactive
19 | COc1cccc(COC(=O)CCNC(=O)c2ccc(Br)cc2)c1OC | inactive
20 | CC(=O)c1ccc(NC(=O)C(Cc2ccccc2)n2cccc2)cc1 (configuration not stated) | inactive
21 | Cc1cc(NC(=O)COc2ccccc2)ccc1Cl | inactive
22 | Cc1ccsc1C(=O)OCC(=O)Nc1nnc(-c2ccccc2)o1 | inactive
23 | Cc1cc(C)c(OCC(=O)Nc2nnc(-c3ccco3)o2)c(C)c1 | inactive
24 | CCOc1cc(-c2nnc(NC(=O)c3ccco3)o2)cc(OCC)c1OCC | inactive
25 | O=C(NC1CCCC1)c1cc(-c2cccs2)on1 | inactive

Row | Compound | outcome
26 | O=C(Nc1nnc(C2=COCCO2)o1)c1ccc(Cc2ccccc2)cc1 | inactive
27 | CCc1ccc(NC(=O)CCc2ccc(C)o2)cc1 | inactive
28 | C=CCn1c(O)c(C(C)=Nc2ccc(C(=O)OCC)cc2)c(=O)[nH]c1=O | inactive
29 | Oc1ccc2cc(Br)ccc2c1CN1CCCC1 | inactive
30 | Cc1ccc(S(=O)(=O)NCC(=O)OCCOc2cccc(Cl)c2)cc1 | inactive
31 | O=C(Nc1nnc(-c2ccccc2Cl)o1)c1ccco1 | inactive
32 | O=C(Nc1nnc(-c2ccccc2Cl)o1)c1cccnc1 | inactive
33 | CC(C)OC(=O)c1cc(C(=O)c2cc(Cl)ccc2O)coc1=N | inactive
34 | COc1c[nH]n(C2CCCCC2)c(=O)c1=O | inactive
35 | Cc1ccc(N=N/C(=C\O)C(=O)c2ccncc2)cc1 | inactive
36 | O=C(NNC1CC(=O)N(c2ccccc2)C1=O)c1ccco1 (configuration not stated) | inactive
37 | NC(=O)N/N=C/c1ccccc1OC(=O)c1cc2ccccc2oc1=O | inactive
38 | Cc1ccc(C(=O)N2N=C(CC(C)C)CC2(O)C(F)(F)F)o1 (configuration not stated) | inactive
39 | Cn1nnc(NC(=O)COc2ccc(C3CCCCC3)cc2)n1 | inactive
40 | Cc1cc(O)c(-c2cc(O)c(C)cc2O)cc1O | inactive
41 | COc1ccc(-c2nnc(SCC(C)C)o2)cc1 | inactive
42 | COc1ccc(-c2nnc(NC(=O)C3=COCCO3)o2)cc1 | inactive
43 | Cc1ccn2nc(S(=O)(=O)Nc3c(F)cccc3F)nc2n1 | inactive
44 | COc1cccc(NC(=O)c2ccc(-c3ccc([N+](=O)[O-])cc3)o2)c1 | inactive
45 | CC(=O)Nc1ccc(NC(=O)c2cc([N+](=O)[O-])cc([N+](=O)[O-])c2)cc1 | inactive
46 | COc1ccc(CNC(=O)c2cc3cccc(O)c3oc2=N)cc1 | inactive
47 | CCOC(=O)COc1ccc2c(=O)c(-c3ccccc3OC)coc2c1 | inactive
48 | COC(=O)COc1ccc(-c2nn(C)c(=O)c3ccccc23)cc1 | inactive
49 | O=C(CNC(=O)c1ccco1)OCc1ccc(C(=O)Oc2ccccc2)cc1 | inactive
50 | CCOC(=O)c1ccc(NC2OC(=O)c3ccccc32)cc1 (configuration not stated) | inactive

Row | Compound | outcome
51 | CCOC(=O)CC(=O)Nc1ccc(C(=O)OCC)cc1 | inactive
52 | c1ccc(C2=Nc3ccccc3OC2)cc1 | inactive
53 | COc1cc(/C=N/NC(=O)c2ccccn2)ccc1OC(=O)c1cccs1 | inactive
54 | Cc1ccnc(NC(=O)CCc2c[nH]c3ccccc23)c1 | inactive
55 | O=C(CCc1c[nH]c2ccccc12)Nc1ncccc1O | inactive
56 | O=C(N/N=C/c1ccccn1)c1ccccc1 | inactive
57 | CC(C)c1ccc(/C=N/NC(=O)c2ccccn2)cc1 | inactive
58 | C/C(=N\Nc1ccc(Cl)cc1)c1ccccn1 | inactive
59 | O=C(N/N=C/c1ccccn1)c1cccc(S(=O)(=O)Nc2ccccc2Cl)c1 | inactive
60 | COc1cccc(/C=N/N2C(=O)CSC2=S)c1O | inactive
61 | CCCC(C)C(=O)Nc1ccc(Cl)cn1 (configuration not stated) | inactive
62 | O=[N+]([O-])c1ccc(N2CCCCCC2)c2nonc12 | inactive
63 | CC1CCCN(CCC(=O)c2ccc(Br)cc2)C1 (configuration not stated) | inactive
64 | C/C(=N\Nc1cccc2cccnc12)c1ccccn1 | inactive
65 | CC(OC(=O)c1ccc2c(=O)n3c(nc2c1)CCCCC3)C(=O)Nc1ccc(Cl)cn1 (configuration not stated) | inactive
66 | CCOC(=O)c1cc(-c2csc(COc3ccccc3)n2)on1 | inactive
67 | Cn1cccc1/C=N/NC(=O)c1ccco1 | inactive
68 | O=C(N/N=C/c1cn[nH]c1-c1ccccc1)c1ccco1 | inactive
69 | Cc1occc1C(=O)N/N=C/c1ccc[nH]1 | inactive
70 | COc1cc(Cl)cc(/C=N/NC(N)=O)c1O | inactive
71 | O=C(OCc1ccc([N+](=O)[O-])cc1)c1cc2ccccc2oc1=O | inactive
72 | Cc1cccc(NC(=O)c2cc3ccccc3oc2=O)c1 | inactive
73 | Cc1cc(C)n(-c2ccc(C(=O)OCC(=O)Nc3cc(Cl)ccc3[N+](=O)[O-])cc2)n1 | inactive
74 | COc1ccccc1/C=C/C=N/NC(=O)c1ccncc1 | inactive
75 | COc1ccc(OC(=O)C2CC(=O)N(c3ccc(C)cc3)C2)cc1 (configuration not stated) | inactive

Row | Compound | outcome
76 | O=C(COC(=O)c1cccs1)NCCC1=CCCCC1 | inactive
77 | CCCCN(C)C(=O)c1cc2cc3ccc(OC)cc3nc2s1 | inactive
78 | CN(CC(=O)Nc1ccc(C#N)cc1)Cc1ccc(Cl)c(Cl)c1 | inactive
79 | Cc1ccnc(NC(=O)COc2ccc3c(c2)CCC3)c1 | inactive
80 | Cc1cccnc1NC(=O)COc1ccc2oc3c(c2c1)CCCC3 | inactive
81 | O=C(O)COc1ccc2occ(C(=O)c3ccccc3)c2c1 | inactive
82 | CC(/C=C/c1ccco1)=N/NC(=O)c1ccc(C)nc1 | inactive
83 | CC(=O)N1N=C(c2ccccc2)OC1c1ccc([N+](=O)[O-])s1 (configuration not stated) | inactive
84 | O=C(N/N=C/c1ccc([N+](=O)[O-])s1)c1ccncc1 | inactive
85 | O=C(N/N=C\c1ccco1)c1cncc(Br)c1 | inactive
86 | Cc1onc(-c2ccccc2)c1C(=O)Nc1nnc(COc2ccc(Cl)cc2)s1 | inactive
87 | CNC(=S)N1CCN(c2c(F)cc3c(=O)c(C(=O)O)cn(C4CC4)c3c2OC)CC1C (configuration not stated) | inactive
88 | O=C(Oc1ccc(F)cc1)c1ccc2c(=O)n3c(nc2c1)CCC3 | inactive
89 | CCN(CC)C(=O)c1sc2nc(-c3ccccc3)ccc2c1N | inactive
90 | O=C(Nc1ccc(Br)cc1)c1cc([N+](=O)[O-])cc([N+](=O)[O-])c1 | inactive
91 | Cc1ccc(C(=O)CCNc2ccc(F)c(Cl)c2)o1 | inactive
92 | CCCCSc1nnc(-c2ccc(C)cc2)o1 | inactive
93 | CC1=NN(c2ccc(C(=O)O)cc2)C(=O)/C1=C\c1ccc(OC(=O)c2cccs2)cc1 | inactive
94 | O=C(N/N=C/c1cccs1)c1cncc(Br)c1 | inactive
95 | Cc1ccc(/C=N/NC(=O)c2ccncc2)s1 | inactive
96 | COc1ccc(C(=O)COC(=O)c2ccc([N+](=O)[O-])s2)cc1OC | inactive
97 | Cc1ccc(C(=O)N/N=C\c2ccc[nH]2)cn1 | inactive
98 | CCC(=O)N/N=C/c1ccc(-c2ccc(Cl)cc2)o1 | inactive
99 | O=C(N/N=C/c1ccc(Br)s1)c1ccncc1 | inactive
100 | Cc1ccc(NC(=O)CC2SC3=NCCCN3C2=O)c(C)c1 (configuration not stated) | inactive

Row | Compound | outcome
101 | CCC1CCC(c2nnc(-c3ccc([N+](=O)[O-])cc3)o2)CC1 (configuration not stated) | inactive
102 | Nc1ccc(Br)c2cccnc12 | inactive
103 | CCC(C)n1c(=S)[nH]c2ccccc2c1=O (configuration not stated) | inactive
104 | O=C(N/N=C/c1ccc(Br)s1)c1cccnc1 | inactive
105 | CC(C)(C)OC(=O)N/N=C\c1ccc([N+](=O)[O-])s1 | inactive
106 | COc1cc(/C=C2/C(=O)NN(c3cccc(F)c3)C2=O)ccc1OC(=O)c1ccco1 | inactive
107 | CCOc1ccc(Nc2ccc([N+](=O)[O-])c3nonc23)cc1 | inactive
108 | CS/C(Nc1cc(Cl)ccc1Cl)=C(/C#N)C(=O)c1ccco1 | inactive
109 | Cc1ccc(NC(=O)C(=O)NNC(=O)c2ccccc2C)cc1Cl | inactive
110 | CCOC(=O)N1CCN(c2cc(C)c([N+](=O)[O-])cc2F)CC1 | inactive
111 | Cc1ccc(CN2CC(C(=O)OCc3ccccc3Cl)CC2=O)cc1 (configuration not stated) | inactive
112 | Cc1cccc(C)c1NC(=O)c1sc(N)nc1-c1ccccc1 | inactive
113 | Cc1ccc(NC(=O)c2noc(C(C)C)c2[N+](=O)[O-])cc1 | inactive
114 | Cc1ccc2cc(/C=N/NC(=O)[C@H](C)NC(=O)OC(C)(C)C)c(Cl)nc2c1 | inactive
115 | O=C(N/N=C/c1cccc(F)c1)c1c(O)c2ccccc2[nH]c1=O | inactive
116 | CC(=O)Oc1ccc(/C=C2\N=C(C3CCCCC3)OC2=O)cc1 | inactive
117 | COc1cc(N=c2ssnc2Cl)cc(OC)c1OC | inactive
118 | O=C(CCSc1nnc(-c2ccncc2)o1)Nc1cccc(Cl)c1 | inactive
119 | CCn1ccc(C(=O)Nc2cccc(Cl)c2)n1 | inactive
120 | CCN1CCN(Cc2cc(C(C)(C)C)c(O)c(C(C)(C)C)c2)CC1 | inactive
121 | CC(=O)Nc1cccc(-c2nc3ccccc3c(=O)o2)c1 | inactive
122 | CCCCOC(=O)Cn1c(-c2ccccc2)nc2ccccc2c1=O | inactive
